In the library only some 8.7% were active in any assay of this set; here they are far more common.
Vaccinia mCherry: qHTS for Stage-Specific Inhibitors of Vaccinia Orthopoxvirus: mCherry Reporter Primary qHTS; Potency, µM (doses to about 36.5 µM), inactives show at the top dose activity change, negative = inhibition, actives largely listed as inhibitors; hit rate 0.63% among 310,000; AID 720579, 2013; Vaccinia virus mCherry reporter infection, fluorescence; calls by dose curve; tested in A549 cells; also: nearly all actives have a fitted effect of over 35% in size
Vaccinia Venus: qHTS for Stage-Specific Inhibitors of Vaccinia Orthopoxvirus: Venus Reporter Primary qHTS; Vaccinia virus Venus reporter expression, fluorescence; Potency, µM (titrated, usually from 36.5 µM), for inactives: top-dose activity change, negative = inhibition, actives largely listed as inhibitors; hit rate 0.46% among 330,000; calls by dose curve; tested in A549 cells; also: nearly all actives have a fitted effect of over 30% in size
AMA1 RON2 block: qHTS for Inhibitors of AMA1-RON; Towards Development of Antimalarial Drug Lead: Primary Screen | Plasmodium falciparum AMA1 (3D7) - RON2 peptide interaction | AlphaScreen AMA1-biotinylated RON2 peptide binding | Potency, µM (series often up to 58.2 µM), for the others: at the highest dose activity change, negative = inhibition, actives largely listed as inhibitors | hit rate 0.2% among 360,000;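 also: 0% = vehicle wells and -100% = peptide control; nearly all actives have a fitted effect of over 45% in size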
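AMA1 (3D7) with his tag at 25 nM final met compounds first, then biotinylated RON2 peptide at 25 nM; detection used donor plus acceptor beads, 10 µg/mL apiece, read by AlphaScreen after 30 min at room temperature.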
Pf growth 96h: Primary qHTS for delayed death inhibitors of the malarial parasite plastid, 96 hour incubation; P. falciparum luciferase reporter growth, 96 h; Potency, µM (titrated, usually from 28.7 µM), for the others: top-dose activity change, negative = inhibition, usual class: inhibitors; hit rate 6.9% among 320,000
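P. falciparum expressing integrated firefly luciferase grown in erythrocytes (2% hematocrit, 0.05% parasitemia final) with compounds for 96 hours at 37 C, 5% CO2. Growth inhibition read as loss of luminescence after adding luciferase detection reagent.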
Pf growth 48h: Primary qHTS for delayed death inhibitors of the malarial parasite plastid, 48 hour incubation. P. falciparum luciferase growth in erythrocytes, 48 h. Potency, µM (titrated, usually from 28.7 µM), for inactives: top-dose activity change, negative = inhibition, most hits filed as inhibitors. hit rate 5.9% among 310,000. AID 504832, 2011
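Here the parasites carry a stable luciferase gene and grow inside erythrocytes in Albumax-based RPMI medium with compound for one erythrocytic cycle. Activity is scored as loss of luminescent signal.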
The depositor's hits bear a star; i = inactive; u = inconclusive; x = no result given; [ ] = another dose, or the depositor's remark. Unless noted, calls follow the shape of the dose curve; as a rule, active = well fitted curve in the direction sought with a large enough effect; inconclusive = small, poorly fitted or top-dose-only effect, or another doubt; inactive = no such curve, though single readings can be large; an effect the other way counts as inactive or inconclusive. Unless noted, % is scaled to controls: 0 for no effect and ±100 for the full control effect; potency is read from the fitted curve at half-maximal effect.

SMILES | Vaccinia mCherry | Vaccinia Venus | AMA1 RON2 block | Pf growth 96h | Pf growth 48h
CC(NC(=O)c1ccco1)C(c1cccs1)N1CCN(c2ccccc2F)CC1 (centres undefined) | i | -20% | -5% | x | u
Cc1ccc2c(CN3CCC(C)CC3)cc(=O)oc2c1C | x | x | 2% | u | u
O=[N+]([O-])c1cccc(NC(=S)N2CCc3ccccc32)c1 | x | x | -4% | u | 9%
O=C(NC(=S)Nc1cccnc1)c1cccc(Br)c1 | -11% | 11% | 78% | 0% | 11%
CCCCn1c(C)cc2c(c1=O)C1O[C@](CCCC)(Cc3cc(C#N)ccc31)O2 | x | x | x | 19%[5.75 µM] | u
CCCCN(Cc1cc2ccccc2[nH]c1=O)C(=O)c1cccc(Cl)c1 | -2% | -24% | x | x | x
CSc1nc(SCC(=O)NC(c2ccccc2)c2ccccc2)c2c3c(sc2n1)CN(C)CC3 | x | x | u | 2.9µM* | 7.4µM*
CCCCn1c2ccc(C)cc2c2nnc(SCCN3CCCCC3)nc21 | x | x | 8% | u | 13µM*
CCOc1cccc(-c2c(C(=O)N/N=C/c3ccc(C)s3)nnn2-c2nonc2N)c1 | u | -14% | 34% | 15µM* | u
CCCc1cc(NCc2ccccn2)n2c(nc3ccccc32)c1C#N | -12% | 6% | 23% | 9% | 1.9µM*
COc1ccc(S(=O)(=O)NCc2ccccn2)c(C)c1C | -3% | -3% | 3% | 7% | 3%
CCN1C(c2ccccc2)C(C)C(=O)C(C)C1c1ccccc1 (centres undefined) | x | 0% | 16% | 9.3µM* | 12µM*
CC1(c2ccc(OCC#N)cc2)C=C(c2ccc(OCC#N)cc2)n2nc(C(F)(F)F)nc2N1 (centres undefined) | u | -26% | 0% | 7.4µM* | 9.3µM*
CCc1cc2ccc(C)cc2nc1SCC(=O)NNC(=O)c1ccco1 | x | x | 90% | 4.7µM* | 17%
O=[N+]([O-])c1ccccc1-c1cc(-c2ccccc2)cc(-c2ccccc2)[n+]1Cc1ccccc1Cl | -11% | u | -4% | u | 0.93µM*
CC(C)(C)C(C(Oc1ccc(Cl)cc1)n1cncn1)n1nnnc1C(c1cccc(Cl)c1)N1CCCCC1 (centres undefined) | x | x | x | 2.1µM* | 1.9µM*
O=S(=O)(NCCNCC=Cc1ccc(Br)cc1)c1cccc2cnccc12 | -11% | u | x | x | x
CN(C)c1c(Cl)cc(/C=C/c2ccnc3ccccc23)cc1Br | -21% | -16% | x | x | x
Oc1c(C(c2ccc(Cl)cc2)N2CCCC2)sc2nc(-c3ccco3)nn12 (centres undefined) | -10% | -4% | x | x | x
CCOC(=O)C1=C(C)NC(SCC(=O)Nc2nc(C)cs2)=C(C#N)C1c1cccs1 (centres undefined) | x | x | x | u | 2.1µM*
Cc1onc(-c2ccccc2Cl)c1C(=O)NC1CCS(=O)(=O)C1 (centres undefined) | 9% | 0% | -1% | 12µM* | x
O=C(CSc1nc2ncc(Cl)cc2[nH]1)c1c[nH]c2ccccc12 | i | -17% | 0% | 1.9µM* | 10µM*
Cc1ccc(C)c(Cn2nc3c4ccccc4n(Cc4ccccc4)cc-3c2=O)c1 | u | -3% | -2% | 10% | 13µM*
CC1CCC(C(C)C)C(OCC[N+](C)(C)C)C1 (centres undefined) | i | -8% | 2% | 15% | 3.7µM*
CCCCc1cc(=O)oc2cc(C)c(CN3CCCC3)c(O)c12 | x | x | -11% | 105% | 4.1µM*
SMILES | Vaccinia mCherry | Vaccinia Venus | AMA1 RON2 block | Pf growth 96h | Pf growth 48h
COC(=O)C1=C(C)NC(C)=C(C(=O)OCCN(C)Cc2ccccc2)C1c1cccc([N+](=O)[O-])c1 (centres undefined) | -8% | -16% | -19% | 2.1µM* | 1.7µM*
Oc1ccc(Cn2ccnc2)c2cccnc12 | u | -7% | -85% | 18% | 3.7µM*
CC1(C)CC(=O)C(C=NCCc2ccc(O)cc2)=C(O)C1 | i | -4% | 0% | 5.2µM* | -14%
c1ccc2c(c1)nnn1c3ccccc3nc21 | x | x | x | 42% | 189%
CCC(=O)Nc1ccc(-c2nnc(SCc3ccc(C(=O)Nc4nccs4)cc3)n2CC)cc1 | x | -16% | -5% | 5% | 7.4µM*
COc1ccc(OC)c(/C=C/c2c3ccccc3cc[n+]2C)c1 | -20% | -24% | x | x | x
CCOC(=O)/C(C(=Nc1ccccc1)Nc1ccccc1)=C(\C)O | x | x | 7% | 10µM* | -1%
CCOc1ccccc1NC(=O)CSC1=Nc2ccccc2C2=NC(CC(=O)NCc3ccc4c(c3)OCO4)C(=O)N12 (centres undefined) | -13% | -4% | x | x | x
O=C(Nc1ccc(CN2CCOCC2)cc1)c1ccc(-c2cccc(Cl)c2)o1 | x | x | -16% | u | 1.5µM*
Cc1cc(C)c(OCCCCN2CCNCC2)c(C)c1 | x | x | -1% | 3.3µM* | u
C=CC(=O)N(CCC)C(c1ccccc1)c1ccccc1OC (centres undefined) | -14% | -15% | -4% | u | 13µM*
CCc1ccc(CNC(=O)CN2C(=O)c3cccnc3Oc3ccc(C)cc32)cc1 | i | -16% | x | x | x
CC(C(=O)O)n1ncc2ccccc2c1=O (centres undefined) | -10% | 1% | -10% | 32% | 2.6µM*
Cc1ccc(Cl)cc1N1CCN(C(=O)c2ccc3c(c2)CCN3S(=O)(=O)c2ccccc2)CC1 | -6% | -27% | x | x | x
Cc1ccc2c(c1)ncc[n+]2CC(=O)c1ccc(F)cc1 | -11% | -8% | x | x | x
Cc1ccccc1OCC(=O)Nc1nnc(SCc2cc(=O)n3cc(Cl)ccc3n2)s1 | i | -6% | x | x | x
CCOc1ccc2nc(N3CCCC3C(=O)N3CCC(c4nc5ccccc5o4)CC3)nc(C)c2c1 (centres undefined) | -14% | -10% | x | x | x
CCO[C@@H]1OC(C(=O)N2CCN(Cc3ccccc3)CC2)=C[C@H](C2CC2)[C@H]1CCCO | i | -17% | 0% | u | u
COc1ccc(C2C3=C(CC(C)(C)CC3=O)N(CCN3CCOCC3)C3=C2C(=O)CC(C)(C)C3)cc1 | x | x | -1% | -26% | -16%
Cn1c2ccccc2c(=O)c2ccc(-c3ccc4c(c3)OCO4)cc21 | i | -29% | -1% | 9.3µM* | 56%
CCOC(=O)c1c(NC(=O)c2ccc(S(=O)(=O)N(CCOC)CCOC)cc2)sc2c1CC(C)(C)NC2(C)C | -9% | -22% | x | x | x
